Compound activity: PubChem BioAssay, National Center for Advancing Translational Sciences (NCATS)
Sampled rows, rich in hits. Any-hit rate of the full collection: about 19%.
TDP1 cell noCPT – qHTS for Inhibitors of human tyrosyl-DNA phosphodiesterase 1 (TDP1): qHTS in cells in absence of CPT. DT40 Tdp1-/- hTDP1 cells, no CPT, ATP luminescence, 48 h. Potency, µM (series often up to 46.2 µM), for inactives: top-dose activity change, negative = growth inhibition, hits mostly inhibitors. 420,000 compounds, 15% hits. AID 686978, 2013; further: potency means the concentration at half of the fitted maximal effect; nearly all actives have a fitted effect of over 55% in size
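No-CPT arm: Tdp1-/-;hTDP1 DT40 cells (400/well) plus compounds, incubated ≥48 hr at 37 °C. Readout CellTiter-Glo luminescence.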
HT1080NT lethal – kills 2HG-producing HT-1080-NT fibrosarcoma cells. HT-1080-NT fibrosarcoma viability, CellTiter-Glo ATP luminescence, 48 h. Potency, µM (top dose mostly 46.1 µM), inactives show at the top dose activity, negative = less viability, hits mostly cytotoxic. 360,000 compounds, 1.6% hits. AID 686970;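 further: NT is the 2HG producing partner of a matched IDH1 knockdown line; potency means the concentration at half of the fitted maximal effect; 0% = DMSO-treated cells and -100% = media-only wells without cells; nearly all actives have a fitted effect of over 55% in size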
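750 cells/well, RPMI + 5% FBS; 2 h settle, compound pin-transfer, 48 h at 37 degrees C. CellTiter-Glo 10 min RT, luminescence. Normalized to DMSO and media-only wells.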
IL1B secr inh – blocks inflammasome-driven IL-1 beta release. THP-1 LPS/ATP IL-1B secretion, AlphaLISA, 16 h; stronger effect = lower value. activity change, % at 57.5 µM. 360,000 compounds, 4.7% hits. AID 743279; in the data active means activity change below about -50%; inconclusive means mostly about -30% to -49%
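THP-1 cells pretreated 1 hr with compounds (up to 57.5 uM final), then stimulated with LPS (250 ng/mL final) plus ATP (1.25 mM final); secreted IL-1B measured by AlphaLISA after 16 hr, decreased signal indicating inhibition.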
TDP1 cell CPT – DT40-hTDP1 cell growth loss with CPT; 420,000 compounds, 12% hits; Potency, µM (series often up to 46.2 µM), for the others: top-dose activity change, negative = growth inhibition, hits mostly inhibitors; chicken DT40 Tdp1-/-;hTDP1 cells + 20 nM CPT, ATP luminescence, 48 h; AID 686979; further: potency means the concentration at half of the fitted maximal effect; nearly all actives have a fitted effect of over 55% in size
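Chicken DT40 Tdp1-/- cells complemented with human TDP1, 400 cells/well, exposed to compounds plus 20 nM camptothecin for at least 48 h at 37 C; viability read as ATP content by CellTiter-Glo luminescence.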
HT1080 IDH1KD tx – toxicity to HT-1080 IDH1 knockdown cells (counter line); Potency, µM (top dose mostly 46.1 µM), for inactives: at the top dose activity, negative = toxicity, most hits filed as cytotoxic; 360,000 compounds, 2% hits; AID 686971; HT-1080 IDH1 knockdown viability, ATP luminescence, 48 h;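 further: potency means the concentration at half of the fitted maximal effect; 0% = DMSO wells and -100% = cell-free medium wells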
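CellTiter-Glo luminescence after 48 h compound exposure at 37 degrees C of IDH1-knockdown HT-1080 cells in 5% FBS RPMI. %Activity scaled between DMSO wells and cell-free media wells, with curves fitted and assigned curve classes.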
ELG1 repair inh – inhibitors of ELG1-dependent DNA repair in HEK293T cells; 330,000 compounds, 2.3% hits; Potency, µM (top dose mostly 46.1 µM), for the others: top-dose activity change, negative = inhibition, actives largely listed as inhibitors; HEK293T ELG1-luciferase reporter, luminescence, 16 h; DNA damage induced by 5-fluorouridine; further: potency means the concentration at half of the fitted maximal effect; nearly all actives have a fitted effect of over 55% in size
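Reporter activity after DNA damage by 5-fluorouridine is monitored. Compound-treated cells incubate 16 hr at 37 °C, then ONE-Glo is added for 30 min before luminescence reading.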
* = called active by the depositor; ? = inconclusive; · = no result shown; [ ] = remark or other dose. Unless noted, the call rests on the fitted dose curve; in most records, active means well fitted curve in the direction sought with a large enough effect; inconclusive means small, poorly fitted or top-dose-only effect, or another doubt; inactive means no such curve, though single readings can be large; an effect the other way counts as inactive or inconclusive. Unless noted, on the % scale 0 is the no-effect control and ±100 the full control effect.

SMILES	TDP1 cell noCPT	HT1080NT lethal	IL1B secr inh	TDP1 cell CPT	HT1080 IDH1KD tx	ELG1 repair inh
COc1ccc2c(c1)[C@H]1[C@H](CO2)[C@H](c2ccccc2)[C@]2(C)C(=O)N[C@H](C)C(=O)N12	-2.9%	-1.3%	26.4	-8.0%	8.4%	-1.5%
CC(C)COC(=O)COc1cc(Cl)c(Cl)cc1Cl	·	·	·	·	·	29.6%
Oc1c(C(c2ccccc2F)N2CCCCC2)sc2nc(-c3ccco3)nn12 (stereo not given)	2.2%	·	·	8.4%	·	·
Cc1ccc(S(=O)(=O)NC(=O)Nc2ccc(OC(F)F)cc2)cc1	3.7%	0.9%	1.4	12.8%	13.5%	5.5%
Cc1cc(C)cc(NC(=O)CCS(=O)(=O)c2ccc3c(c2)oc(=O)n3C)c1	-25.4%	·	·	-25.4%	·	·
CSc1nc2sc3c(c2c(=O)n1-c1ccc(C)cc1)CCCC3	8.2µM*	·	·	?	·	·
O=C(OCc1nnc(-c2ccccc2)o1)C1CCN(C(=O)c2ccc(Cl)cc2)CC1	-17.4%	-7.1%	11.1	-0.2%	-4.3%	0.1%
O=S(=O)(NCCc1nnc2ccc(SCc3c(F)cccc3Cl)nn12)c1ccccc1	23.1µM*	·	·	?	·	·
COc1ccc(N2CCN(C(=O)CSc3ncccc3-c3nc4ccccc4[nH]3)CC2)cc1	29.1µM*	2.9%	7.2	18.4µM*	7.5%	16.5%
COc1ccc([C@@H]2[C@@H]3C(=O)N(C(C)(C)C)C(=O)[C@@H]3[C@]3(Cc4ccccc4)C(=O)N(c4ccc(OC)cc4)C(=O)N23)cc1	-12.8%	8.0%	2.4	-2.6%	13.8%	26.6%
COCCN1C=C2C(=O)C(C)(OC(=O)CCc3ccccc3)C(=O)C=C2C=C1c1ccc(C#N)cc1 (stereo not given)	-25.8%	5.6%	24.4	?	4.6%	-3.3%
COc1ccc(NC(=O)N2CCc3ccccc3C2)cc1OC	6.3%	7.0%	-3.3	6.9%	14.9%	-0.1%
O=C1C(Cl)=C(NCCCO)C(=O)c2ccccc21	18.4µM*	?	56.8	23.1µM*	?	-12.7%
O=C(Nc1ccc(Cl)c(Cl)c1)Nc1ccccc1O	?	4.0%	-21.1	?	3.8%	?
COC(=O)c1sccc1S(=O)(=O)N(CC(=O)Nc1cc(C)ccc1C)c1ccc(C)c(C)c1	20.6µM*	·	·	20.6µM*	·	·
CCc1cc(C(=O)NCc2ccccc2)no1	-3.0%	·	·	-18.8%	·	·
COc1ccc(S(=O)(=O)N(C)c2ccc(C(=O)N3CCCCC3)cc2)cc1OC	20.6µM*	-11.4%	45.6	7.31µM*	-6.1%	?
COc1ccc(C)cc1NC(=O)COC(=O)c1c(C)nn(-c2ccccc2)c1C	11.6µM*	-7.3%[9.24 µM]	-3.5	20.6µM*	-12.1%	?
COc1ccccc1NC(=O)C1CCN(S(=O)(=O)c2ccc3c(c2)CC(C)N3C(C)=O)CC1 (stereo not given)	?	1.0%	35.5	?	-0.6%	-11.3%
CC(CNC(=O)Cn1ncc2c3ccccc3n(Cc3cccc(Cl)c3)c2c1=O)c1ccccc1 (stereo not given)	?	·	·	18.4µM*	·	·
Cc1cccc(N(C)c2cc(-c3ccc(F)cc3)nc3ccnn23)c1	-25.8%	6.0%	36.5	?	0.0%	·
CCN(C(=O)CSc1nc2ccccc2n1Cc1ccc(C(=O)OC)cc1)c1ccccc1	13µM*	·	·	20.6µM*	·	·
Cc1cccc(N/C=C/c2onc(C)c2[N+](=O)[O-])c1	9.2µM*	-7.2%	2.9	?	-5.3%	·
Cc1ccc(C)c(/C=C/C(=O)c2ccccc(=O)c2O)c1	6.51µM*	?	-63.9*	10.3µM*	14.6µM*	?
NC1=NC[C@H](Cc2ccccc2)N1CC1CCCCC1	11.6µM*	-6.3%	-12.8	10.3µM*	-0.2%	·
SMILES	TDP1 cell noCPT	HT1080NT lethal	IL1B secr inh	TDP1 cell CPT	HT1080 IDH1KD tx	ELG1 repair inh
O=C(CN1C(=O)c2cccc3cccc1c23)NCc1ccc2c(c1)OCO2	-14.1%	8.2%	-5.2	-7.3%	-3.2%	5.5%
O=C1CSC(=S)N1N=Cc1c(O)ccc2ccccc12	13µM*	-13.9%	31.7	20.6µM*	?	·
CC1(C(=O)OCC(=O)Nc2ccc3ccccc3c2)CC1(Cl)Cl (stereo not given)	?	-6.8%	-97.1*	?	0.8%	-7.9%
Cc1ccc(NC(=Nc2ccc(Br)cc2)N2CCOCC2)cc1C	20.6µM*	?	-66.3*	?	?	-10.6%
COC(=O)c1c(NC(=O)CN2CCCC(C)C2)c2c(C)cccc2n1C (stereo not given)	6.51µM*	-12.2%	-11.2	?	-3.5%	-12.9%
CC(=O)Nc1cc(-c2nc3ccccc3s2)ccc1C	-11.7%	·	·	-22.3%	·	·
O=C(NCCCN1CCCC1)c1ccc(CS(=O)(=O)c2c(Cl)cccc2Cl)o1	-5.5%	-1.8%	2.6	-7.8%	-1.4%	?
CCN(CC)S(=O)(=O)c1ccc(N=NC2=C(O)CC(C)(C)CC2=O)cc1	?	-7.1%	-55.4*	?	3.9%	12.6%
O=C(NC1CCCCC1)N1CCN(c2ccc(Cl)cc2)CC1	?	?	-23.0	?	-12.6%	?
COc1ccc(OC)c(-c2csc(NC(=O)CSCC(=O)Nc3cc(C)on3)n2)c1	-19.9%	-1.9%	-21.6	-1.7%	-0.2%	-28.1%
COc1ccc(-c2cc(C(F)(F)F)nc(N3CCN(C)CC3)n2)cc1OC	20.6µM*	?	0.0	?	?	?
CCc1cccc(NC(=O)CSc2ncc3c(n2)-c2ccc(Cl)cc2N(Cc2ccccc2)S3(=O)=O)c1	16.4µM*	·	·	18.4µM*	·	·
O=C1Nc2ccccc2C1=Nc1ccccc1-c1ccccc1	?	-6.7%	-70.4*	?	5.6%	·
O=C1c2ccccc2C(=O)N1CCCCN(C(=O)c1ccco1)c1ccc(Cl)cc1	?	2.3%	-12.6	?	-0.1%	?
COc1ccc(-n2ncc(C(=O)NCCCN3CCCCC3)c2C2CCN(C(=O)OC(C)(C)C)CC2)cc1	18.4µM*	·	·	18.4µM*	·	·
COc1ccc2c(c1)CCC/C2=N/OC(=O)c1ccccc1OC	?	-1.4%	5.2	-18.6%	0.3%	6.1%
C#CCSc1nc2sc3c(c2c(=O)n1C)CCC3	12.1%	11.3%	-2.1	-1.9%	10.8%	?
CCOC(=O)C1(CCOc2ccccc2)CCN(Cc2cc(OC)c3c(c2)OCO3)CC1	11.6µM*	18.4µM*	-60.5*	20.6µM*	18.4µM*	?
Cc1cc(Cl)ccc1NS(=O)(=O)c1c(C(=O)N2CCCCCC2)c(C)n(C)c1C	20.6µM*	·	·	?	·	·
